Laboratory results published in PubChem BioAssay (NCI).
The panel holds about 83,000 compounds, 20% with a hit somewhere; the sample as a whole holds those more often.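 Single-concentration screen, 48 h exposure, 96-well plates. Endpoint: percent growth. Below 10 = active.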 Calls of active or inactive are those of the source.

What follows are compounds tested on SW-620 colon (assay: NCI-60 one-dose screen, 48 h (100 = growth as untreated, 0 = no growth, -100 = all killed)). Settings: 10 µM.
Method: Growth inhibition of the SW-620 human tumor cell line is measured as a screen for anti-cancer activity. Cells are grown in 96 well plates and exposed to the test compound for 48 hours. Compounds are tested at a single concentration, which is 10^-5 M for most compounds. The reported endpoint is percent growth (GI% or GIPRCNT), where numbers from 0 - 100% represent growth inhibition, and numbers from -100% - 0 represent cell death. For example, a value of 40 represents 60% growth inhibition. A value of 0 means no net growth occurred over the course of the experiment. A value of -40 indicates 40% of cells at the beginning of the experiment died by the end of the experiment. A value of -100 means all cells are dead at the end of the experiment.
NCI-60 Human Tumor Cell Lines Screen was performed using the standard one-dose NCI protocol, which is described in more detail at https://dtp.cancer.gov/discovery_development/nci-60/default.htm.
Compounds with GIPRCNT values below 10 were considered active. Activity score was based on GIPRCNT using the following formula: […]
Score is 0 for GIPRCNT values of 100 or above, 50 for GIPRCNT values of 0, and 100 for GIPRCNT values of -100.
With `CC[C@]12C=CCN3CC[C@@]4(c5ccc(OC)cc5N(C)[C@H]4[C@@](O)(C(=O)OC)[C@@H]1OC(=O)CCC[P+](C1CCCCC1)(C1CCCCC1)C1CCCCC1)[C@@H]32` the growth was 3.91% (active). In the case of `CC1=C(CCC=NNC(N)=O)C2=C(C)C3(CC3)[C@@](C)(O)C(=O)C2=C1`, the growth is reported as -20.7% (active). For `C#CC[Se]C(=O)c1ccc(C(=O)[Se]CC#C)s1`, the growth was 98.2% (inactive). In the case of `COCCOCCOCCOc1ccc(-n2cc(-c3ccc(O[C@H]4O[C@@H]5OC6(C)CC[C@H]7[C@H](C)CC[C@@H]([C@H]4C)[C@@]57OO6)cc3)nn2)cc1`, the growth is reported as 27.7% (inactive). For `CC12OOC(C)(OO1)C2CCC(=O)OCCNc1ccnc2cc(Cl)ccc12` (stereo not given), the growth was 7.3% (active). With `CC(=O)Oc1ccccc1C(=O)[Se]C(=NC(C)C)NC(C)C` the growth was -72.4% (active). For `COC(=O)C[C@](O)(CCC(C)C)C(=O)O[C@@H]1C(OC)=C[C@]23CCCN2CCc2cc4c(cc2[C@H]13)OCO4`, the growth was -7.29% (active). With `O=C(NC([Se])=NC1CCCCC1)c1ccc2c(c1)OCO2` the growth was 41.2% (inactive). `CC(C)N=C([Se])NC(=O)c1ccccc1` was tested, and the growth was -20.9% (active). `COc1cc2cc(C(=O)N3C[C@@H](CCl)c4c3cc(OC(=O)N3CCN(C)[C@@H]5CSSC[C@@H]53)c3ccccc43)[nH]c2c(OC)c1OC` was tested, and the growth was -6.71% (active). With `C[C@H]1[C@H](OC(=O)CCC(=O)Nc2cnccn2)O[C@@H]2OC3(C)CC[C@H]4[C@H](C)CC[C@@H]1[C@@]24OO3` the growth was 21.8% (inactive). For `CC[C@]12C=CCN3CC[C@@]4(c5ccc(OC)cc5N(C)[C@H]4[C@@](O)(C(=O)OC)[C@@H]1OC(=O)CCC[P+](c1ccc(F)cc1)(c1ccc(F)cc1)c1ccc(F)cc1)[C@@H]32`, the growth was 45.3% (inactive). `C[C@H]1[C@@H](Oc2ccc(-c3cn(-c4ccnc5cc(Cl)ccc45)nn3)cc2)O[C@@H]2OC3(C)CC[C@H]4[C@H](C)CC[C@@H]1[C@@]24OO3` was tested, and the growth was 27% (inactive). For `C=CCN=C([Se])NC(=O)c1ccc2c(c1)OCO2`, the growth was 111% (inactive). `CCOP(=O)(CC(F)(F)C(F)(F)F)OCC` was tested, and the growth was -8.33% (active). With `CC[C@@]12CC(C(=O)OC)=C3Nc4cc5c(cc4[C@@]34CCN(C[C@H]3O[C@H]31)[C@@H]24)[C@@H]1[C@H](O5)[C@@H](O)[C@@]2(CC)CC(C(=O)OC)=C3Nc4cc(OC)ccc4[C@@]34CCN1[C@@H]24` the growth was 16.3% (inactive). In the case of `CC[C@]12C=CCN3CC[C@@]4(c5ccc(OC)cc5N(C)[C@H]4[C@@](O)(C(=O)OC)[C@@H]1OC(=O)CCCC[P+](c1ccc(OC)cc1)(c1ccc(OC)cc1)c1ccc(OC)cc1)[C@@H]32`, the growth is reported as -88.7% (active). In the case of `COc1ccc2cc([C@H](C)C(=O)[Se]CCC#N)ccc2c1`, the growth is reported as -22.9% (active). `C[C@H]1[C@@H](CC(=O)N[C@@H](Cc2coc3ccccc23)B(O)O)O[C@@H]2OC3(C)CC[C@H]4[C@H](C)CC[C@@H]1[C@@]24OO3` was tested, and the growth was 2.66% (active). In the case of `COC(=O)CCn1c(-c2ccc(-n3cc(-c4ccc(O[C@H]5O[C@@H]6OC7(C)CC[C@H]8[C@H](C)CC[C@@H]([C@H]5C)[C@@]68OO7)cc4)nn3)cc2)nc2ccccc21`, the growth is reported as 23.9% (inactive). `CC(C)C[C@H](NC(=O)CNC(=O)C[C@H]1O[C@@H]2OC3(C)CC[C@H]4[C@H](C)CC[C@@H]([C@H]1C)[C@@]24OO3)B(O)O` was tested, and the growth was 1.51% (active). In the case of `COP(=O)(CC(F)(F)C(F)(F)F)OC`, the growth is reported as -15.9% (active). With `CCOC(=O)C1=C(Nc2ccccc2)C(=O)OC12C(=O)Nc1ccccc12` (stereo not given) the growth was 97.1% (inactive). For `CC1=C2C(=C[C@@](C)(COP(=O)(Oc3ccccc3)Oc3ccccc3)[C@@H]2O)C(=O)[C@@](C)(O)C12CC2`, the growth was 29.8% (inactive). For `COc1cc2cc(C(=O)N3C[C@@H](CCl)c4c3cc(OC(=O)N3CCN(C(=O)CCC(=O)N5CCN(C)CC5)[C@@H]5CSSC[C@@H]53)c3ccccc43)[nH]c2c(OC)c1OC`, the growth was -23.4% (active). With `Cc1c2oc3c(C)ccc(C(=O)N[C@@H]4C(=O)N[C@H](C(C)C)C(=O)N5CCC[C@H]5C(=O)N(C)CC(=O)N(C)[C@@H](C(C)C)C(=O)OC4C)c3nc-2c(C(=O)N[C@@H]2C(=O)N[C@H](C(C)C)C(=O)N3CC(=O)C[C@H]3C(=O)N(C)CC(=O)N(C)[C@@H](C(C)C)C(=O)OC2C)c(N)c1=O` (stereo not given in full) the growth was 6.93% (active). With `CC1=C(COCCOC(=O)c2ccc(S(=O)(=O)F)cc2)C2=C(C)C3(CC3)[C@@](C)(O)C(=O)C2=C1` the growth was 62.3% (inactive). In the case of `COc1cc2cc(C(=O)N3C[C@@H](CCl)c4c3cc(OC(=O)N3CCN(C)[C@@H]5CSSC[C@H]53)c3ccccc43)[nH]c2c(OC)c1OC`, the growth is reported as -9.04% (active). `C#CCCCN(CCNc1ccnc2cc(Cl)ccc12)C(=O)CCC(=O)O[C@@H]1O[C@@H]2OC3(C)CC[C@H]4[C@H](C)CC[C@@H]([C@H]1C)[C@@]24OO3` was tested, and the growth was 33.2% (inactive). In the case of `COC(=O)c1ccc(-n2cc(CCCN(CCNc3ccnc4cc(Cl)ccc34)C(=O)CCC(=O)O[C@@H]3O[C@@H]4OC5(C)CC[C@H]6[C@H](C)CC[C@@H]([C@H]3C)[C@@]46OO5)nn2)cc1`, the growth is reported as 31.6% (inactive). With `Cc1ccc2[nH]c(=S)n(-c3ccc(F)cc3)c(=O)c2c1` the growth was 102% (inactive). `COC(=O)C[C@](O)(CCC(C)C)C(=O)O[C@H]1C(OC)=C[C@@]23CCCN2CCc2cc4c(cc2[C@@H]13)OCO4` was tested, and the growth was -27.9% (active). For `CCOP(=O)(OCC)C(NC(C)=O)C(=O)SCCN` (stereo not given), the growth was 112% (inactive). In the case of `O=C(NCCCCC(c1ccc(F)cc1)c1ccc(F)cc1)Nc1ccc([N+](=O)[O-])c(C(F)(F)F)c1`, the growth is reported as 8.81% (active). `CC12OOC(C)(OO1)C2CCC(=O)NCCCNc1ccnc2cc(Cl)ccc12` (stereo not given) was tested, and the growth was 18.9% (inactive). With `C[C@H]1[C@H](OC(=O)CCC(=O)N(CCCc2cn(-c3ccc([N+](=O)[O-])cc3)nn2)CCNc2ccnc3cc(Cl)ccc23)O[C@@H]2OC3(C)CC[C@H]4[C@H](C)CC[C@@H]1[C@@]24OO3` the growth was 38% (inactive). In the case of `COCCOCCOCCOc1ccc(-n2cc(CCCN(CCNc3ccnc4cc(Cl)ccc34)C(=O)CCC(=O)O[C@@H]3O[C@@H]4OC5(C)CC[C@H]6[C@H](C)CC[C@@H]([C@H]3C)[C@@]46OO5)nn2)cc1`, the growth is reported as 30% (inactive). With `CC[C@]12C=CCN3CC[C@@]4(c5ccc(OC)cc5N(C)[C@H]4[C@@](O)(C(=O)OC)[C@@H]1OC(=O)CCC[P+](c1ccc(C)cc1)(c1ccc(C)cc1)c1ccc(C)cc1)[C@@H]32` the growth was -85.2% (active). `CC(=C\C(=O)Oc1ccc2c3c1OC1C(O)CCC4(O)C(C2)N(CC2CCC2)CCC314)/C=C1\CCCc2ccccc21` (stereo not given) was tested, and the growth was 28.4% (inactive). For `CC1=C(CCC=O)C2=C(C)C3(CC3)[C@@](C)(O)C(=O)C2=C1`, the growth was -74.9% (active).
